Reference: PubChem BioAssay AID2018 (Sanford-Burnham Center for Chemical Genomics, 2009)
Hit rate of the full screen: of about 1,200 compounds, about 600 (50%) were called active. The set was probably picked from earlier hits. The list shows a part of the results. Entries with a potency or affinity are not part of this list. Unmarked numbers belong to inactive results. Rule as the data show it: active = inhibition above about 42%; inactive = the rest.

The compounds below were run against SUMO-conjugating enzyme UBC9 (Homo sapiens) (UniProt P63279) (assay: blockers of UBC9-mediated SUMO conjugation – biochemical, AlphaScreen, SUMOylation inhibitor project, confirmation (AID 2018)). Conditions: AlphaScreen in vitro SUMOylation assay; at 35 µM; hits give high values.
SUMO-conjugating enzyme UBC9 (Homo sapiens), sequence (P63279 whole entry, looked up): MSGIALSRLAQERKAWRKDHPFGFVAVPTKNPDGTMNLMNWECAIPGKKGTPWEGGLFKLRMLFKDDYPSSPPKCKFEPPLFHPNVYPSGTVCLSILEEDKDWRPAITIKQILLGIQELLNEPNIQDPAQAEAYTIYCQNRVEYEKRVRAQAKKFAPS

| SMILES | inhibition |
| --- | --- |
| Cc1ccccc1-c1nc2cc(N)ccc2o1 | 21.4% |
| CCOC(=O)c1nn(-c2ccc3c(c2)CCN3C(C)=O)cc1O | 16.7% |
| S=C(Nc1ccc(Cl)cc1)Nc1cccc2cnccc12 | 42.2% (active) |
| N#Cc1c(-c2cccc(Br)c2)cc(-c2ccco2)[nH]c1=O | 54% (active) |
| CCCCCCC(C)OC(=O)c1ccccc1C(=O)O (configuration not stated) | 10.7% |
| O=c1oc2ccccc2c(Nc2cccc3cccnc23)c1[N+](=O)[O-] | 7.5% |
| CSc1ccc(-c2cc(=O)c3ccccc3o2)cc1 | -11% |
| CCN1C(=O)c2cccc3c(N)ccc1c23 | 50% (active) |
| COc1ccc(S(=O)(=O)C(C#N)c2nc3ccccc3nc2N2CCC(C)CC2)cc1 (configuration not stated) | 15.7% |
| O=C(Nc1ccc2nc(-c3ccco3)c(-c3ccco3)nc2c1)N1CCN(c2ccccn2)CC1 | 76.6% (active) |
| COc1ccccc1Oc1c(C)oc2cc(OC(=O)c3ccco3)ccc2c1=O | 18.7% |
| C[n+]1cccc2cccc([O-])c21 | 101% (active) |
| CCCCNC(=O)Oc1c(Br)cc2sc(=O)oc2c1Br | 88.3% (active) |
| C#CCOc1ccc(/C=C2/C(=O)N(c3cccc(C(=O)O)c3)N=C2C)cc1OC | 55.9% (active) |
| Cc1oc2c(c(C)cc3oc(=O)c(CC(=O)N[C@H](C(=O)O)C(C)C)c(C)c32)c1C | 10.7% |
| Cc1[nH][nH]c(=O)c1C(c1ccc(-c2ccc(Cl)c(C(=O)O)c2)o1)c1c(C)[nH][nH]c1=O | 73.1% (active) |
| O=S(=O)(Nc1ccc2c(c1)nc1n2CCN(Cc2ccccc2)C1)c1ccccc1 | -3.3% |
| O=C1CC(c2ccco2)CC(O)=C1C=Nc1cc(Cl)ccc1O (configuration not stated) | 54.5% (active) |
| Nc1cccc2cnccc12 | 45.1% (active) |
| O=[N+]([O-])c1c(NCc2ccccc2)cc(N2CCc3ccccc3C2)c2nonc12 | 38.5% |
| O=C1C2C3C=CC(C4CC34)C2C(=O)N1CCc1ccccc1 (configuration not stated) | -31.9% |
| CCOC(=O)N1CCC(c2cc(=O)n(-c3ccccc3)[nH]2)CC1 | 16.1% |
